# Screening results: PubChem, Buhrlage Lab, Dana-Farber Cancer Institute and Novartis Institutes for BioMedical Research (Cambridge, Mass)
# OTUD3 inh: inhibitors of human OTUD3 deubiquitinase | OTU domain-containing protein 3 (Homo sapiens), Q5T2D3 | purified OTUD3, Ub-rhodamine fluorescence, 2 h | inhibition, % at 25 µM | actives 0.7% (n = 47,000) | AID 1645858, 2021
# Target sequence (Q5T2D3 whole entry, looked up, the tested form may be a part): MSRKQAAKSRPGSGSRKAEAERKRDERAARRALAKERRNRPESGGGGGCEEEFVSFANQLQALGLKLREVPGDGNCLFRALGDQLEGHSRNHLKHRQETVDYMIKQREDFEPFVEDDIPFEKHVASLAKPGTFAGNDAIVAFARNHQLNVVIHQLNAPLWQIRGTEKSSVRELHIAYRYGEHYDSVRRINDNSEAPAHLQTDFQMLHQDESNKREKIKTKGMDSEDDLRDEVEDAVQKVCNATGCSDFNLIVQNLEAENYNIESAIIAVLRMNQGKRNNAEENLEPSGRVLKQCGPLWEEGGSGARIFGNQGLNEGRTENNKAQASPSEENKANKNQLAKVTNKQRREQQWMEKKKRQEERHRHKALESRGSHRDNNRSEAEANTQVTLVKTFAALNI
# USP7 inh: inhibitors of human USP7 deubiquitinase. Ubiquitin carboxyl-terminal hydrolase 7 (Homo sapiens), Q93009. purified USP7, Ub-rhodamine cleavage fluorescence. inhibition, % at 20 µM. actives 0.3% (n = 47,000). AID 1645854, 2021
# UCHL1 block: inhibitors of human UCHL1 deubiquitinase; AID 1645859, 2021; Ubiquitin carboxyl-terminal hydrolase isozyme L1 (Homo sapiens), P09936; purified UCHL1, Ub-rhodamine cleavage fluorescence; actives 0.2% (n = 47,000); inhibition, % at 20 µM
# Target sequence (P09936 whole entry, looked up): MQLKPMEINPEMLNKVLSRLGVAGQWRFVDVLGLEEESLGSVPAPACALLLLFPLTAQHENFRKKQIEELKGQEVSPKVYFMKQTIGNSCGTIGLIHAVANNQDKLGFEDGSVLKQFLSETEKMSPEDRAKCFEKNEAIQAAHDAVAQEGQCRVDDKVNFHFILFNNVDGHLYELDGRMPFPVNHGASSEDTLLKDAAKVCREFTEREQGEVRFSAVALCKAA
# USP10 inh: inhibitors of human USP10 deubiquitinase; Ubiquitin carboxyl-terminal hydrolase 10 (Homo sapiens), Q14694; purified USP10, Ub-rhodamine fluorescence, 60 min; inhibition, % at 20 µM; actives 1.1% (n = 47,000)
# USP8 inh: inhibitors of human USP8 deubiquitinase; Ubiquitin carboxyl-terminal hydrolase 8 (Homo sapiens), P40818; inhibition, % at 20 µM; purified USP8, Ub-rhodamine cleavage fluorescence, 30 min; actives 4.2% (n = 47,000)
# The depositor's hits bear a star. Hits are enriched below; roughly 4.9% of the tested compounds scored in any of these assays. Rule as the data show it: active = inhibition above about 30%; inactive = the rest.
SMILES,OTUD3 inh,USP7 inh,UCHL1 block,USP10 inh,USP8 inh
CCc1nc2c(NC(=O)C3CCCCC3)cccn2n1,-0.1,-5.6,-3.4,7.0,0.3
CC1CCCN1C(=O)c1ccn(-c2ccc3ccc(-c4ccccc4)cn23)n1 (stereo not drawn),-116.0,-57.6,-69.3,-8.6,-139.9
COc1cccc(-c2ccc(SCC(=O)Nc3ccc(F)c(F)c3)nn2)c1,-2.6,2.0,0.5,9.6,31.5*
CC(=O)c1cccc(NC(=O)c2cnc(NCc3ccccc3F)nc2C)c1,-9.0,-16.4,-3.0,4.4,-33.1
O=C(Cn1nnc2ccccc21)N1CCCCC1c1ccn[nH]1 (stereo not drawn),-0.3,-6.5,-2.2,-0.6,5.4
CC(=O)Nc1nsc(N2CCC(C(=O)NCc3ccccc3F)CC2)n1,10.4,4.0,1.1,1.0,-10.6
COc1ccccc1CNc1nc(-c2nnc(-c3ccccc3)o2)nc2ccccc12,4.5,12.8,11.0,7.1,36.5*
Oc1cc(OCCN2CCCCC2)ccc1-c1[nH]ncc1-c1ccccc1,-1.0,1.1,2.4,-0.2,66.4*
Cc1cn2nnc(C(=O)Nc3ccc(Cl)c(Cl)c3)c2c(=O)[nH]1,-1.2,10.2,0.0,14.3,96.5*
Cc1ccc(CN2CN(C3CCN(C(=O)c4cc(C)[nH]n4)CC3)CC2=O)cc1,1.3,0.1,0.1,-1.3,-28.3
N#Cc1ccccc1NC(=O)Cc1cccc2ccccc12,14.8,0.8,3.0,0.5,-284.5
Cc1ccc(CNC(=O)CCCn2c(=O)c3ccccc3n(Cc3cccc(F)c3)c2=O)cc1,1.1,-0.6,-1.6,4.2,20.8
O=C(O)C1C(C(=O)Nc2ccccc2)C2(c3ccccc3)C(=O)C1(c1ccccc1)C(c1ccccc1)=C2c1ccccc1 (stereo not drawn),64.2*,65.7*,7.5,69.4*,51.0*
CCc1ccc(NC(=O)Cn2c(=O)n(C)c(=O)c3nscc32)cc1,5.2,-2.2,9.2,-3.2,3.5
Cc1sc2nc(SCC(=O)Nc3cccc(F)c3)n(Cc3ccco3)c(=O)c2c1C,4.8,3.0,1.6,-0.2,4.0
CCN(c1ccccc1)S(=O)(=O)c1nnc(NC(=O)COc2ccc(Cl)cc2)s1,-45.8,7.4,-3.8,-0.2,38.6*
COc1ccccc1Nc1ncc(C(=O)N(C)Cc2ccccc2)c2ccccc12,-33.6,-25.9,-2.7,-5.7,68.8*
Cc1cnc(C2CN(C(=O)c3cccc4c3OCCO4)CCO2)[nH]1 (stereo not drawn),-2.0,3.9,0.0,-2.3,-19.3
Cc1ccc(-c2c[n+](CC(=O)Nc3cccc4ccccc34)c3n2CCC3)cc1,10.5,0.7,1.1,-2.0,26.1
Cc1cc(NC(=O)Cn2c(=O)n(CCCCCC(=O)NCc3ccc4c(c3)OCO4)c(=O)c3sccc32)n[nH]1,0.0,5.1,-0.4,5.9,4.8
Cc1ccc(CN2C(=O)c3nc4ccccc4n3CC2(C)C(=O)NC2CCCC2)cc1 (stereo not drawn),0.0,-1.1,0.3,2.4,-7.6
O=c1c2[nH]c3ccc(Cl)cc3c2ncn1CCc1ccccc1,2.2,3.2,0.2,3.7,13.1
CC(NC(=O)c1ccc(Cl)cc1)c1nnc(SCC(=O)N2CCOCC2)n1C (stereo not drawn),-7.2,0.3,-2.1,-0.8,-6.1
CCc1nc2c(C#N)c(-c3ccc(Cl)cc3)ccn2n1,32.5*,-44.6,6.6,23.6,36.4*
O=c1c2nnn(-c3ccccc3)c2ncn1Cc1cccc(F)c1,-9.6,-1.9,-1.6,4.5,17.3
SMILES,OTUD3 inh,USP7 inh,UCHL1 block,USP10 inh,USP8 inh
CN1C(=O)COc2ccccc2CCCC[C@@H]2[C@H]1CCCN2S(=O)(=O)N1CCOCC1,6.6,4.0,4.2,-4.5,7.7
Cc1ccc(NCc2cc3c(C(C)(C)C)nn(-c4ccc(Cl)cc4)c3[nH]c2=O)cc1,12.8,7.0,9.9,15.2,83.5*
COc1cccc(CNC(=O)c2nc3c(s2)CCNCC3)c1,-3.4,-5.3,-3.2,-5.8,53.7*
Cc1cc(N2CCC(NS(=O)(=O)Cc3ccccc3)C2=O)ccc1F (stereo not drawn),-1.0,-5.1,-4.9,-0.2,-3.7
Cc1ccc2c(c1)c(=O)c(C(=O)c1ccccc1)cn2CC(=O)Nc1ccccc1,-2.6,29.9,8.9,27.4,88.8*
CCN1CCN(C(=O)c2ccc3c(c2)NC(=O)C2CCCCN32)CC1 (stereo not drawn),-7.1,3.0,0.9,-3.6,-9.6
O=C(NC1CCCC1)c1ccc(-c2ccc(S(=O)(=O)NCc3ccccc3)cc2)cc1,12.6,16.7,3.8,22.3,45.0*
O=C(Nc1ccc2ccccc2n1)c1ccccc1Cl,10.2,1.6,2.4,0.2,23.8
CC(C)=CCC/C(C)=C/CC/C(C)=C/COc1c(O)cc(C=O)c(C=O)c1O,83.9*,92.7*,91.9*,77.6*,70.8*
CCOc1ccccc1NC(=O)c1cc(-c2ccncc2)n[nH]1,-7.1,4.2,-0.8,1.1,0.5
Cc1ccccc1NC(=O)Cn1c(=O)n(CC(C)C)c(=O)c2nscc21,-20.1,-71.2,12.8,-3.0,38.2*
Cc1cc(O)cc2oc3cc(O)cc(O)c3c(=O)c12,8.1,-9.0,-3.9,-1.0,-22.6
Cc1sc(NC(=O)C2(c3ccc(Cl)cc3)CCC2)nc1-c1ccc2c(c1)CCN2C(=O)C1CCCCC1,13.8,1.0,0.2,1.7,5.8
O=C(Cc1ccc(Cl)c(Cl)c1)Nc1cccc2ncccc12,-42.5,-14.5,-14.5,-14.3,0.7
O=C(Nc1nc2c(ccc3ccccc32)s1)c1cccc(Br)c1,2.5,8.5,0.0,-1.8,35.6*
Cc1ccc(C(=O)O)cc1NC(=O)C(Sc1cccc(NC(=O)c2ccccc2C)c1)c1ccccc1 (stereo not drawn),49.3*,-5.8,2.0,37.4*,27.1
N#Cc1ccc(NC(=O)Nc2cccn(Cc3ccc(F)cc3)c2=O)cc1,19.8,-5.4,9.8,37.2*,94.6*
Cc1nc(SCC(=O)Nc2cc(Cl)ccc2C)c2oc3ccccc3c2n1,17.0,11.8,2.5,3.4,31.6*
COc1ccccc1Nc1ncc(C(=O)NCCc2ccc(Cl)cc2)c2ccccc12,13.0,23.2,0.2,7.8,37.3*
O=C1CN(C(=O)COc2cccc3ccccc23)c2ccccc2N1,2.2,0.5,5.1,-2.7,84.2*
CCOC(=O)c1ccc(NC(=O)C2CCN(c3nccc4sccc34)CC2)cc1,-16.2,-6.6,-1.2,3.7,53.7*
Cc1ccc(NC2=NC(c3ccccc3)(C(F)(F)F)C(C#N)=C3C=CC=CN23)cc1 (stereo not drawn),-1.9,1.8,-0.6,-17.4,63.0*
O=c1ccc(S(=O)(=O)N2CCCCC2)cn1Cc1ccccc1Cl,11.5,-6.2,1.2,0.0,0.0
Cc1cccc(-n2nnc3c(=O)n(CC(=O)Nc4ccc5c(c4)OCCO5)cnc32)c1,-6.8,5.7,-0.8,11.5,7.7
